# Hits are enriched below; roughly 15% of the tested compounds scored in any of these assays.
# TDP1 cell CPT – growth inhibition of DT40 Tdp1-/-;hTDP1 cells with camptothecin (screen for TDP1 inhibitors) | Potency, µM (highest dose often 46.2 µM), usual class: inhibitors | chicken DT40 Tdp1-/-;hTDP1 cells + 20 nM CPT, ATP luminescence, 48 h | 12% of 420,000 active; note: nearly all actives have a fitted effect of over 55% in size
#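 Cell growth measured by CellTiter-Glo luminescence after a minimum 48 h, 37 C compound exposure with 20 nM CPT in Tdp1-knockout DT40 cells stably expressing hTDP1, seeded 400/well; qHTS titration format.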
# 12-LOX inh – ALOX12 (human) lipoxygenase inhibition; purified 12hLO, xylenol orange hydroperoxide absorbance; Potency, µM (doses to about 108 µM), hits mostly inhibitors; 1.1% of 580,000 active; AID 1671190
# Target sequence (P18054 whole entry, looked up): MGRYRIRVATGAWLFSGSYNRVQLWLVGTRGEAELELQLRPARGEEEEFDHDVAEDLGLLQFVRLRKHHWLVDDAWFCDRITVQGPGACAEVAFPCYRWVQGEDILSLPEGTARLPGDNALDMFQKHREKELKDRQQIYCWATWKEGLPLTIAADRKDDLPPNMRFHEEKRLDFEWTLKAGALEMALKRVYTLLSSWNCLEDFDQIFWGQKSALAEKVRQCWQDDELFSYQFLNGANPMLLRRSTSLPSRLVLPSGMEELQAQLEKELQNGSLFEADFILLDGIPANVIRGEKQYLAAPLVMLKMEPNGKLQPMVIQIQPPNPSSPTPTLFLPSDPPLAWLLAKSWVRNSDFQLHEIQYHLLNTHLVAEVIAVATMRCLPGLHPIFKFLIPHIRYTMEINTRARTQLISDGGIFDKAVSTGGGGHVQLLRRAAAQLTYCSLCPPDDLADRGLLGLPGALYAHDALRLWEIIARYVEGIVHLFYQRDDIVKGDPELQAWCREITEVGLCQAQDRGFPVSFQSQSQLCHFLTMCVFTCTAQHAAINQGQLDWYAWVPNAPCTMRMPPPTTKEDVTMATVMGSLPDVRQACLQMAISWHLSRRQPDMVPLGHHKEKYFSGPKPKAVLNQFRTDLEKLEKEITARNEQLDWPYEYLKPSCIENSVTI
#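 Hydroperoxide product was detected by ferrous iron/xylenol orange as the 573 to 405 nm absorbance ratio. Arachidonic acid at 40 uM (final) was turned over for 30 min at room temperature by 150 nM human 12hLO, pH 7.0 Hepes buffer, after 15 min compound preincubation.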
# RORgamma inh – blocks mouse ROR gamma transcriptional activity | 5.4% of 310,000 active | P51450 | Drosophila S2 Gal4-RORgamma UAS-luciferase reporter, 20 h | Potency, µM (highest dose often 53.6 µM), actives largely listed as inhibitors | AID 2551; note: nearly all actives have a fitted effect of over 60% in size
#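 Stable Schneider cell line, Gal4 DNA-binding domain fused to ROR gamma, UAS-luciferase. Cmpd 1 hr RT → CuSO4 700 uM final → 20 hr RT → luciferase reagent 10 min → luminescence.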
# ELG1 DNA repair – inhibitors of ELG1-dependent DNA repair in HEK293T cells; Potency, µM (top dose mostly 46.1 µM), actives largely listed as inhibitors; HEK293T ELG1-luciferase reporter, luminescence, 16 h; DNA damage induced by 5-fluorouridine; 2.3% of 330,000 active; AID 504467; note: nearly all actives have a fitted effect of over 55% in size
#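 HEK293T cells expressing luciferase-tagged ELG1 (2,000/well) received 5-Fluorouridine plus compound or DMSO for 16 hr at 37 °C. Luciferase was read by ONE-Glo luminescence after 30 min at room temperature.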
# Gal4-VP16 FLuc – Gal4-VP16 reporter inhibition counter-screen | AID 2546 | Drosophila S2 Gal4-VP16 UAS-luciferase, luminescence, 20 h | 3.5% of 310,000 active | Potency, µM (titrated, usually from 53.6 µM), most hits filed as inhibitors;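 note: Gal4-VP16 expression switched on by copper sulfate through the metallothionein promoter; nearly all actives have a fitted effect of over 50% in size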
# DT40 TDP1 no CPT – qHTS for Inhibitors of human tyrosyl-DNA phosphodiesterase 1 (TDP1): qHTS in cells in absence of CPT. Potency, µM (doses to about 46.2 µM), actives largely listed as inhibitors. 15% of 420,000 active. AID 686978, 2013. DT40 Tdp1-/- hTDP1 cells, no CPT, ATP luminescence, 48 h; note: nearly all actives have a fitted effect of over 55% in size
#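 Chicken DT40 Tdp1-/- cells complemented with human TDP1, screened without camptothecin (DMSO vehicle only), 400 cells/well. Compounds pin-transferred, cells incubated at 37 °C for at least 48 hr. Growth read as ATP-dependent luminescence (CellTiter-Glo, 30 min at RT).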
# Numbers stand for hits; – = inactive; ? = inconclusive; · = no result given; ! = not active in a repeat; [ ] = dose if it differs, or a comment. Calls come from the whole dose curve; as a rule, active = well fitted curve in the direction sought with a large enough effect; inconclusive = small, poorly fitted or top-dose-only effect, or another doubt; inactive = no such curve, though single readings can be large; an effect the other way counts as inactive or inconclusive.
SMILES,TDP1 cell CPT,12-LOX inh,RORgamma inh,ELG1 DNA repair,Gal4-VP16 FLuc,DT40 TDP1 no CPT
Cc1ccc(C(=O)Nc2nc(-c3ccccc3)c(-c3ccccc3)o2)cc1,21µM,–,5µM,–,5.6µM,18µM
CC1CCCN(Cc2c(O)ccc3c(=O)c(Oc4ccccc4Cl)c(C(F)(F)F)oc23)C1 (configuration not stated),–,–,·,·,·,–
CCOc1ccc(S(=O)(=O)n2ccnc2)cc1C(C)(C)C,·,–,·,·,·,·
CCC(CC)C(=O)NC[C@H]1O[C@@H](CC(=O)NCc2ccc(F)cc2)[C@H](O)[C@@H]1O,·,–,·,·,·,·
CN(CCC#N)C(=O)COC(=O)c1nn(-c2ccccc2)c(=O)c2ccccc12,–,–,–,–,–,–
Cc1cccc(/C=C/c2onc(C)c2[N+](=O)[O-])n1,2.6µM,–,·,·,·,2.6µM
Cc1ccc(S[C@@H](CCN2CC[C@H](C(C)(C)C)CCC2=O)c2ccccc2)cc1,?,?,–,–,10µM,?
CCN1CCC[C@H]1CNC(=O)c1c(OC)ccc(Br)c1OC,33µM!,–,–,–,–,30µM!
CCOc1ccc(NC(=O)CN(C)C(=O)c2cc(-c3ccncc3)nc3ccccc23)cc1OCC,?,?,·,?,·,16µM
COc1cc(-c2nc3cc(NC(=O)c4ccccc4)ccc3o2)cc(OC)c1OC,·,–,·,·,·,·
COc1cccc(C(C)(O)c2nc(-c3ccc4c(c3)OCO4)cs2)c1 (configuration not stated),15µM,?,·,·,·,21µM
CC(C)c1c(C(=O)N/N=C/c2cccc(OCc3ccc(F)cc3)c2)nnn1-c1nonc1N,?,–,?,?,–,16µM
CCOC(=O)c1cc(-c2ccccc2)n(CC2CC(c3ccc(OC)cc3)=NO2)n1 (configuration not stated),23.1µM,–,–,?,?,23.1µM
Cc1ccc(-c2c[n+]3c(n2-c2ccccc2)CCC3)cc1,1.2µM,–,?,2.3µM,?,0.65µM
O=C(Nc1cc(Sc2ccccn2)cc([N+](=O)[O-])c1)c1ccc([N+](=O)[O-])cc1,?,–,–,?,–,2.1µM
Cc1ccc(CN2CC(C(=O)N3CCN(S(=O)(=O)c4cc(C)ccc4C)CC3)CC2=O)cc1 (configuration not stated),?,–,·,–,·,?
CNC(=O)COc1c(Cl)cc(Cl)c2ccc(C)nc12,·,–,·,·,·,·
CCOc1ccccc1CNS(=O)(=O)c1cc(-c2cc(C)no2)ccc1OC,?,–,–,–,–,–
Cc1cc(C)nc(Sc2ncnc3c2oc2ccccc23)n1,?,–,–,?,–,23µM
CSc1nc2nc3c(cc2c(=O)n1-c1cccc(C)c1)COC(C)(C)C3,?,–,–,21µM,–,?
COc1cc(-c2cc(NC=O)c3ncc(-c4ccc(C(C)=O)cc4)n3c2)cc(OC)c1OC,10µM,–,·,·,·,7.3µM
COc1ccc(NC(=O)C2CCCNC2)cc1OCC(C)C (configuration not stated),?,–,–,–,–,?
Oc1ccc(Nc2nc(-c3ccc(O)cc3)cs2)cc1,11µM,?,–,?,–,5µM
Cc1nc2c(OCCOc3ccc(F)cc3)cccn2c1N(C)C(=O)CCC1CCCC1,?,–,·,·,·,15µM
COc1ccc(/C=C2\CCCc3c2nc2ccccc2c3C(=O)OCC(=O)c2c(N)n(C)c(=O)n(C)c2=O)cc1,·,·,–,3.26µM,–,·
SMILES,TDP1 cell CPT,12-LOX inh,RORgamma inh,ELG1 DNA repair,Gal4-VP16 FLuc,DT40 TDP1 no CPT
O=C(NOCC1CC1)c1ccc(F)c(F)c1Nc1ccc(I)cc1Cl,?,–,·,·,·,15µM
Cc1noc(C)c1C(=O)N1CCC2(CC1)CN(C(=O)N(C)C)Cc1ccccc1O2,·,–[6.33 µM],·,·,·,·
CC(=O)c1cccc(NC(=O)C2Cc3c(-c4ccc(Cl)cc4)ccnc3O2)c1 (configuration not stated),?,·,·,·,·,10µM
CCCCOC(=O)c1ccc(NC(=O)c2cc(=O)c3ccccc3o2)cc1,?,–,·,·,·,?
Cc1ccc(Sc2ccc(Cl)cc2N)c(C)c1,·,–,·,·,·,·
Cc1ccc2nc(C)c3c(c2c1)N(c1ccc(F)cc1)CC3,10µM,?,–,?,–,?
O=C(Nc1ccccc1N1CCCC1)c1ccc(Br)o1,?,?,–,–,–,?
Cc1nc2nc(C)c(CCC(=O)NC(C)c3ccc4c(c3)OCCO4)c(C)n2n1 (configuration not stated),–,?,–,–,–,–
O=C1/C(=C\c2ccco2)SC(=S)N1C1CCS(=O)(=O)C1 (configuration not stated),23µM,?,–,–,–,21µM
CC1CCCC(NC(=O)COC(=O)/C=C/c2ccco2)C1C (configuration not stated),?,?,·,?,·,–
COc1ccc2cc(CN(Cc3ccco3)Cc3nnnn3C3CCCCC3)c(=O)[nH]c2c1,26µM,?,–,–,–,?
CC(=O)N1CCCc2cc(S(=O)(=O)CCC(=O)N3CCN(c4cccc(C)c4)C(C)C3)ccc21 (configuration not stated),20.6µM,–,–,20.6µM,–,?
COc1cccc(/C=N/Nc2snc(SC)c2C#N)c1,–,–,–,?,–,–
COc1cc(CNc2ncnc3c2ncn3[C@H]2CN(Cc3ccco3)C[C@@H](CO)O2)cc(OC)c1OC,–,–,·,·,·,–
Fc1ccc(CN2CCC(Oc3ccccc3-c3nc(-c4cnccn4)no3)C2)cc1F (configuration not stated),·,–,·,·,·,·
Clc1ccc(N2CCN(c3cnc4ccccc4n3)CC2)cc1,23.1µM,–,–,?,–,?
C=CCn1c(SCC(=O)N2CCN(C(=O)c3ccco3)CC2)nc2sc(CC)cc2c1=O,–,–,?,?,–,?
Cc1ccc(S(=O)(=O)n2nc(-c3ccc(Cl)cc3)nc2NCc2ccco2)cc1,?,13µM,–,?,–,?
O=C(c1ccccc1F)N1CCN(c2ccc([N+](=O)[O-])c3ncccc23)CC1,15µM,–,?,?,?,21µM
COc1ccc(NS(=O)(=O)c2cc([N+](=O)[O-])ccc2N/N=C\c2c(C)[nH]c3ccccc23)cc1,16.4µM,–,–,–,–,?
c1ccc(OCCCN2CCC(c3nc4ccccc4s3)CC2)cc1,·,0.71µM,·,·,·,·
CC(C)C(=O)Nc1c(C(=O)N2CCN(c3ncccn3)CC2)oc2ccccc12,–,–,–,–,–,–
Cc1cc(N2CCOCC2)nc2ccc(NC(=O)C3CCC(C)CC3)cc12 (configuration not stated),?,–,–,–,–,?
O=C(N/N=C/c1ccccn1)c1ccco1,–,–,–,–,–,–
C[C@H]1CN=C2N(CCNC(=O)CCC3CCCCC3)[C@H](Cc3ccc(O)cc3)CN21,?,–,–,–,–,?
Cn1c(NCCCN2CCOCC2)nc2c1c(=O)n(Cc1ccc(Cl)cc1Cl)c(=O)n2C,23.1µM,–,–,?,–,?

# Compound activity (PubChem BioAssay)
